Data taken from PubChem BioAssay (Tox21).
Where “and” joins values, the source holds several entries; their conditions need not be identical. Identical values can stand only once. Records with an inconclusive call do not appear. A call without a number means that no potency is given here. The source holds several records for some structures; these can differ, active in one and inactive in another. Calls of active or inactive are those of the source. Calls come from the whole dose curve; as a rule, active = well fitted activation curve with a large enough effect in the repeat runs; inconclusive = weak or mixed curves; inactive = flat fitted curve, though single readings scatter.

experiment: A CellTox Green Cytotoxicity Assay to monitor cytotoxicity in HEK293 cells - 32 hour (AID 1224881); details: CellTox Green fluorescence; series mostly up to 76.8 µM; note: nearly all actives have a fitted effect of over 40% in size
In short: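 Seeding of HEK293 cells together with cytotoxicity dye preceded a 5 h incubation at 37 C/5% CO2. Test compounds in DMSO were then added and fluorescence monitored across 40 h.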
Potency is the fitted concentration of half-maximal effect.

| Compound | Potency |
| --- | --- |
| CCN(CC)c1ccc2c(C)cc(=O)oc2c1 | inactive |
| CCCN[C@H]1CCc2nc(N)sc2C1 | inactive |
| CC(C)(C)c1ccccc1 | inactive |
| NC12CC3CC(CC(C3)C1)C2 | inactive |
| NC(N)=NC(=O)Cc1c(Cl)cccc1Cl | inactive |
| CC(C)(C)NC(=O)[C@@H]1CN(Cc2cccnc2)CCN1C[C@@H](O)C[C@@H](Cc1ccccc1)C(=O)N[C@H]1c2ccccc2C[C@H]1O | inactive |
| CCCCCCCCCCCCCC[P+](CCCC)(CCCC)CCCC | 12.2 µM (active) and 17.4 µM (active) |
| CCCNC(C)C(=O)Nc1ccccc1C (configuration not stated) | inactive |
| CCOc1ccccc1C(N)=O | inactive |
| CC(=O)CC(C)=O | inactive |
| O=c1n(CC2CO2)c(=O)n(CC2CO2)c(=O)n1CC1CO1 (configuration not stated) | inactive |
| NNCCc1ccccc1 | inactive |
| CC1COC(=O)O1 (configuration not stated) | inactive |
| CC1=CC(=O)c2ccccc2C1=O | 19.5 µM (active) and 26.8 µM (active) |
| O=Nc1ccc(Nc2ccccc2)cc1 | 6.2 µM (active) and 7.76 µM (active) |
| Oc1ccc(Cl)cc1Cc1cc(Cl)ccc1O | inactive |
| CCCCOCCOC(=O)c1ccccc1C(=O)OCCOCCCC | inactive |
| CCn1cc(C(=O)O)c(=O)c2cc(F)c(N3CCNC(C)C3)c(F)c21 (configuration not stated) | inactive |
| O=C(O)CP(=O)(O)O | inactive |

| Compound | Potency |
| --- | --- |
| CCN(CC)C(=O)Nc1ccc(OCC(O)CNC(C)(C)C)c(C(C)=O)c1 (configuration not stated) | inactive |
| CCOc1ccc2c(c1)C(C)=CC(C)(C)N2 | inactive |
| COc1ccc(Cc2cnc(N)nc2N)cc1OC | inactive |
| Cc1occc(=O)c1OC(=O)C(C)C | inactive |
| CC(=O)C1=C(C)[C@@H]2C[C@@]3(C1)[C@H](C)CC[C@H]3C2(C)C | 36.2 µM (active) and inactive |
| O=C(O)c1cccc(C(=O)O)c1 | inactive |
| c1ccc2cc3c(ccc4ccccc43)cc2c1 | inactive |
| CC[C@@H](N)CO | inactive |
| Cc1scc2c1N(C(=O)CN1CCN(C)CC1)c1ccccc1NC2=O | inactive |
| CC(N)=O | inactive |
| O=C1OC2(c3ccc(O)cc3Oc3cc(O)ccc32)c2ccccc21 | 692 nM (active) and 1.2 µM (active) |
| c1ccc2n[nH]nc2c1 | inactive |
| Oc1c(Cl)cc(Cl)c(Cl)c1Cc1c(O)c(Cl)cc(Cl)c1Cl | 54.8 µM (active) and 49 µM (active) and inactive |
| c1ccc2c(c1)CCCC2C1=NCCN1 (configuration not stated) | inactive |
| CN1C(=O)c2ccc([N+](=O)[O-])cc2C1=O | inactive |
| Cc1cc(Cc2cc(C)cc(C(C)(C)C)c2O)c(O)c(C(C)(C)C)c1 | 49.2 µM (active) and 43.6 µM (active) |
| CCN(CC)CCOc1ccc(/C(=C(\Cl)c2ccccc2)c2ccccc2)cc1 | 28.1 µM (active) and 23.9 µM (active) |
| NCCO | inactive |
